Test [1] is described as follows: rapamycin-like changes in RPL19A-GFP expression – cell-based, S. cerevisiae, multiplex flow cytometry, primary screen (AID 1862).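 Further: lower values mimic rapamycin by blocking the RPL19A rise seen in DMSO cells.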 The following applies: S. cerevisiae RPL19A-GFP strain, flow cytometry fluorescence, 3 h; at 10 µM; stronger effect = lower value. A general note: A flow cytometer gives signals particle by particle.
Test [2] is described as follows: TOR pathway GLN3 branch reporter MEP2-GFP changes – S. cerevisiae, multiplex flow cytometry, primary screen (AID 1867;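 active means GFP response, as percent of the DMSO control, above the screen-wide mean plus 3 SD, about 139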;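 further: median GFP channel fluorescence of barcode-gated MEP2-GFP cells measured by flow cytometry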). The following applies: S. cerevisiae MEP2-GFP strain, 3 h, at 10 µM, stronger effect = higher value, 100% means same as DMSO wells.
Test [3] can be described thus: TOR pathway RTG branch CIT2 reporter changes – S. cerevisiae, GFP fusion, multiplex flow cytometry, primary screen (AID 1870;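 active means percent response above a set limit, the screen-wide mean plus 3 SD, cut at about 130% in these data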;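 further: barcoded CIT2-GFP strain pooled with four other GFP strains with rapamycin as positive control; median GFP fluorescence per well over plate mean of DMSO wells so 100% = DMSO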). The following applies: S. cerevisiae CIT2-GFP expression, 3 h, at 10 µM, stronger effect = higher value.
Test [4] is described as follows: TOR pathway LAP4-GFP level changes – S. cerevisiae, multiplex flow cytometry, primary screen (AID 1873;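 active means GFP signal, as percent of the solvent control, above the screen mean plus 3 SD, about 149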). As to conditions: S. cerevisiae LAP4-GFP expression, 3 h, at 10 µM, stronger effect = higher value.
The nature of test [5]: yeast AGP1-GFP level changes, GLN3 branch – cell-based, multiplex flow cytometry, S. cerevisiae, primary screen (AID 1887;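 active means GFP signal above the screen-wide mean plus 3 SD, that is over about 124.5% of the solvent control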;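 further: AGP1-GFP fusion strain of S. cerevisiae within a five-strain barcoded multiplex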). As to conditions: 3 h, at 10 µM, stronger effect = higher value.
A short description of test [6]: reduced mouse 2C T cell binding to pMHC/ICAM-1 vesicles – MLPCN validation set, flow cytometry, LFA-1/ICAM-1 modulator project, pilot screen (AID 2523;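 active means response below a set limit, under 55% cells CD8-positive and vesicle-bound, and CD8 cells' 90th-percentile brightness under 279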;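 on vesicle binding response: mean PE anti-B7-1 fluorescence of CD8+ cells relative to row control; 100% = QL9-loaded vesicles with DMSO vehicle in the same plate row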). The following applies: 2C mouse CD8+ T cells, at 7 µM, stronger effect = lower value; double positive events: measured here: CD8+/vesicle+ event percentage.
Test [7] has as its target Integrin beta-1 (Homo sapiens) + Integrin alpha-4 (Homo sapiens) (UniProt P13612+P05556). Briefly: alpha4beta1 integrin LIBS antibody binding reduction – U937 cells, HUTS-21 mAb, flow cytometry, validation set, VLA-4 allosteric modulator project, pilot screen (AID 2674;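 active means inhibition above 50%, about 3 SD of the validation set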;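 further: antibody binding induced by the VLA-4 ligand LDV present at three times its Kd; 0% = LDV ligand with antibody and no compound and 100% = antibody without LDV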). The following applies: HUTS-21 LIBS mAb binding, at 6.7 µM, stronger effect = higher value, binding induced by LDV ligand.

Test [8] in a line: calorie-restriction mimetic ROS inhibitors, yeast – validation compound set, pilot screen (AID 2706;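 active means superoxide response below 65% of plate, a cut near 3 SD across the whole screen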;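 further: yeast exposed to compound for one week at 30 degrees C before staining; 100% = mean of all compound wells on the same plate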). The following applies: S. cerevisiae aging, superoxide DHE fluorescence; at 10 µM, stronger effect = lower value.
The target in test [9] is Beta-adrenergic receptor kinase 1 (Homo sapiens) (UniProt P25098). As to the kind of experiment: GRK2 binders displacing RNA aptamer, biochemical, validation, human GRK2, bead flow cytometry (AID 488806;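 active means aptamer binding inhibition above 30%, about 3 SD of noise from non-fluorescent compounds; inactive means inhibition at or below 30%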). The following applies: bead-bound GRK2, FAM-aptamer displacement, at 10 µM, stronger effect = higher value.
Sequence of Beta-adrenergic receptor kinase 1 (Homo sapiens) (P25098 whole entry, looked up): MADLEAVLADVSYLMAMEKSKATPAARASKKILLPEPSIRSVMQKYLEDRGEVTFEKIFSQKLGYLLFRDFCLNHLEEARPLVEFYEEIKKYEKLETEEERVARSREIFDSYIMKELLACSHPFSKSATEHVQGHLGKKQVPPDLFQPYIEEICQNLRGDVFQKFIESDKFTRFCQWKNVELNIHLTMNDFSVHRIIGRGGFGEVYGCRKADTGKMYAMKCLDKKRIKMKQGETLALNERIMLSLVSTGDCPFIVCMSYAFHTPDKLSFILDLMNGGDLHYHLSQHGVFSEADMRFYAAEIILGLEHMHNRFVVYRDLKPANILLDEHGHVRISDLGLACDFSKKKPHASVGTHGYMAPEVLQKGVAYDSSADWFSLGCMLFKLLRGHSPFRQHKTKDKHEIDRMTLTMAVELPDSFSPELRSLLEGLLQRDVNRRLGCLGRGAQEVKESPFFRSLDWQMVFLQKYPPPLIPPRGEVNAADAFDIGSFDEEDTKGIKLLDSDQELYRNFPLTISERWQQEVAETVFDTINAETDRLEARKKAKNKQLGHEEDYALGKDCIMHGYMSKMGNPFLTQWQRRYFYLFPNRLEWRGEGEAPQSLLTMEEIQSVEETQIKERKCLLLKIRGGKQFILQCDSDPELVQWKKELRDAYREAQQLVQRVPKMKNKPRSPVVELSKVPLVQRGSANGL
Test [10] concerns the target AP-2 complex subunit beta (Homo sapiens) (UniProt P63010). Briefly: beta-arrestin/AP2 interaction blockers – biochemical, validation set, GST-AP2 beads, flow cytometry, pilot screen (AID 504541;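 active means inhibition above 54%, about 3 SD of non-fluorescent compounds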;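 further: AP2 carries R879A mutation and is captured from E. coli lysate; bead-bound FITC arrestin peptide fluorescence measuring arrestin peptide binding to AP2; 0% = DMSO wells and 100% = excess unlabeled arrestin peptide control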). As to conditions: FITC arrestin peptide, at 10 µM, stronger effect = higher value, AP2 beta2 appendage fragment, R879A mutant.
Test [11] in a line: cytosolic pH regulators acting via V-ATPase – S. cerevisiae, pHLuorin, HTS validation (AID 504600; in the data active means response above about 15%;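 further: plate controls were DMSO for no effect and reference compound for full effect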). As to conditions: V-ATPase proton transport, at 10 µM, stronger effect = higher value.
The subject of test [12] is anti-desmoglein-3 scFv antibody binding to human DSG3. As to the kind of experiment: blockers of pathogenic pemphigus antibody–desmoglein-3 binding – biochemical, validation compound set, bead-based, flow cytometry, pilot screen (AID 588368;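 active means binding below the plate cutoff, the plate median minus 3 SD, with a reading above zero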;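 further: signal is the median channel fluorescence of bead-bound GFP antibody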). As to conditions: Protein G beads, DSG3-Fc, scFv-GFP binding, at 10 µM, stronger effect = lower value.
Test [13] in a line: Nile Red efflux blockade in pump-expressing yeast – validation compound set, multiplex, phenotypic, pilot screen (AID 588506;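 active means efflux inhibition above 0.42, the validation set average plus 4 SD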;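 further: Nile Red retained in cells so higher fluorescence means more efflux inhibition; 0 = negative control wells and 1 = enniatin B 25 µM full block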). As to conditions: S. cerevisiae pump-expressing triplex, Nile Red efflux flow cytometry; at 10 µM; stronger effect = higher value; the pumps come from Candida albicans.
Test [14] has as its target ATP-binding cassette sub-family B member 6 (Homo sapiens) (UniProt Q9NP58). As to the kind of experiment: blockers of ABCB6-driven porphyrin uptake – K562-ABCB6 cells, flow cytometry, validation set, pilot screen (AID 588550;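 active means inhibition above the screen-wide mean plus 3 SD, about 51%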;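 further: 0% = DMSO wells and 100% = benzethonium chloride 70 µM positive control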). The following applies: K562-ABCB6 porphyrin accumulation, 1 h, at 10 µM, stronger effect = higher value.
A short description of test [15]: AML differentiation inducers, ER-HoxA9 marrow cells – cell-based, GFP/MAC1 double positive, flow cytometry, validation set, primary screen (AID 588685;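 active means differentiation response of at least 50%, scaled between solvent and reference control, from cells with both markers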;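 further: compound exposure lasts four days before antibody staining and flow analysis; 0% = DMSO wells and 100% = 5 µM fulvestrant positive control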). The following applies: stronger effect = higher value, normalized: vehicle 0, fulvestrant 100.

This is an account of results in PubChem BioAssay.

Results filed as inconclusive are left out. Calls of active or inactive are those of the source. Unless noted, no stated cut-off is given here; in the data, active means percent of DMSO control GFP below about 86%; inactive means the rest, inconclusive results apart.

Sequence of Integrin beta-1 (Homo sapiens) + Integrin alpha-4 (Homo sapiens) (P05556 whole entry, looked up): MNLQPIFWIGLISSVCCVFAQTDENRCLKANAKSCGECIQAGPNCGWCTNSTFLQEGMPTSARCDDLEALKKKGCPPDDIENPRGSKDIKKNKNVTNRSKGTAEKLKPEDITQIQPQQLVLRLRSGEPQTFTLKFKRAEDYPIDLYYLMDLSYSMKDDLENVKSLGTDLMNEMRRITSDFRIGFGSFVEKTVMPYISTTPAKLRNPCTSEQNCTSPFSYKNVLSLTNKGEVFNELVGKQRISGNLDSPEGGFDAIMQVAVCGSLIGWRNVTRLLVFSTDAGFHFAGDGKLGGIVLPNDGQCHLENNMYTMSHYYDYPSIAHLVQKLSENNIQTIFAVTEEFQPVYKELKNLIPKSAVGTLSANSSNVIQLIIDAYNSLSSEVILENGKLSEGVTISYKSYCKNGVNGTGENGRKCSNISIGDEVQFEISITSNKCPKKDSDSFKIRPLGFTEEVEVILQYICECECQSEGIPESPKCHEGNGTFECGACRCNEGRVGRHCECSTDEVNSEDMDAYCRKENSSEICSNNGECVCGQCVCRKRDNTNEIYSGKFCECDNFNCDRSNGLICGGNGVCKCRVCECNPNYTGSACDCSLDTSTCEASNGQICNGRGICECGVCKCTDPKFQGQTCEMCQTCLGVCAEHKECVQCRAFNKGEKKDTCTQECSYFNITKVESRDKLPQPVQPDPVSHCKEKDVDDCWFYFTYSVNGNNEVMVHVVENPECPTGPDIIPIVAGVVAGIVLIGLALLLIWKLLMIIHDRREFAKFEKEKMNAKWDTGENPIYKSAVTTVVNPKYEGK
Sequence of Integrin beta-1 (Homo sapiens) + Integrin alpha-4 (Homo sapiens) (P13612 whole entry, looked up): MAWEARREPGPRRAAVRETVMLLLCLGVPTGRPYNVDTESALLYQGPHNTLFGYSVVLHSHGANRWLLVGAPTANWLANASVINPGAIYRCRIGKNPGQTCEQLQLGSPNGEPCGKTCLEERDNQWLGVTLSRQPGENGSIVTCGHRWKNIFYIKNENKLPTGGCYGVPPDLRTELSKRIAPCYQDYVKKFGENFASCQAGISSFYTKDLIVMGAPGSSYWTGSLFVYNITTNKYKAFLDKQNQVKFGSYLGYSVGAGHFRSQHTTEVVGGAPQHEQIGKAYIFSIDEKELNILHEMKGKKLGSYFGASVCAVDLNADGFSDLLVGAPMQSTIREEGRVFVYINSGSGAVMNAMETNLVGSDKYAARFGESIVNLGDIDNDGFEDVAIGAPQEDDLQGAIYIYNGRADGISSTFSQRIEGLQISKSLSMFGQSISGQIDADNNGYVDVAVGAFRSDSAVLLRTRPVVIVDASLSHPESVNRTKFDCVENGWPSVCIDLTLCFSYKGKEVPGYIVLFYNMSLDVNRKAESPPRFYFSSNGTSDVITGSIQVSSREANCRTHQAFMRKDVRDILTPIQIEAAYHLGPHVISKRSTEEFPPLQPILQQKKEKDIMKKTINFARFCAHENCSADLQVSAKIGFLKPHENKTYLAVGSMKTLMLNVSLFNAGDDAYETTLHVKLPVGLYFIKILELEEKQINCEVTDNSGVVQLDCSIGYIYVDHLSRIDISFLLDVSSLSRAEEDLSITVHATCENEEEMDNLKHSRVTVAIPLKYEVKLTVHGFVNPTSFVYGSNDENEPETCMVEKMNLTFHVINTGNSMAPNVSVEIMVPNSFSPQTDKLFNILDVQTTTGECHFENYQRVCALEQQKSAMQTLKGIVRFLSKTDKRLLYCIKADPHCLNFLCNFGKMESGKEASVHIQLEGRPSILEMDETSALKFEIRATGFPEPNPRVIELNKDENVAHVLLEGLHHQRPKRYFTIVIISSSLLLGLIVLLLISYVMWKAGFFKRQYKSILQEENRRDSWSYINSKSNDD
Sequence of AP-2 complex subunit beta (Homo sapiens) (P63010 whole entry, looked up, the tested form may be a part, one chain of several): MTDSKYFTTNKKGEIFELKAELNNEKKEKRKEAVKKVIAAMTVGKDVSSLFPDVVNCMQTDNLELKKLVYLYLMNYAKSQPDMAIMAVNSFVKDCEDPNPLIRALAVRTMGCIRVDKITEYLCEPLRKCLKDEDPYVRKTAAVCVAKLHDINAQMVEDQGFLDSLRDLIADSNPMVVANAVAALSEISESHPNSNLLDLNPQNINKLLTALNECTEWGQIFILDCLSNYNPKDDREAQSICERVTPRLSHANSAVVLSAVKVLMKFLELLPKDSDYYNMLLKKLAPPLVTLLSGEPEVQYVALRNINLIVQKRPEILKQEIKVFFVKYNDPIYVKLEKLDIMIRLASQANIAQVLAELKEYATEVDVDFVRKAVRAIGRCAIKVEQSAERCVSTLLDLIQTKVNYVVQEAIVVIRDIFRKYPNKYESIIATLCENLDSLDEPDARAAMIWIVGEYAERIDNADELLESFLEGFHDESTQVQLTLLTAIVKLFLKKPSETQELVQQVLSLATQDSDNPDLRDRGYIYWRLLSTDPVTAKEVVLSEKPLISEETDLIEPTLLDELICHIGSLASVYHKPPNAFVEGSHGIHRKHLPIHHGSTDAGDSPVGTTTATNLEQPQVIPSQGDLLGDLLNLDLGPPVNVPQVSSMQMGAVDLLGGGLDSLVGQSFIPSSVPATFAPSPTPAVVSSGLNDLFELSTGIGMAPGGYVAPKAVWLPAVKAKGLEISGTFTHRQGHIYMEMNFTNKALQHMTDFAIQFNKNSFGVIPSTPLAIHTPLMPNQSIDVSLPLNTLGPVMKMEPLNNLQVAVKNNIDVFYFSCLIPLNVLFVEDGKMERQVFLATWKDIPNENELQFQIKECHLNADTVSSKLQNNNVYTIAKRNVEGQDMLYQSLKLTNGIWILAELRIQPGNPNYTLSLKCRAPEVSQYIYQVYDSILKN
Sequence of ATP-binding cassette sub-family B member 6 (Homo sapiens) (Q9NP58 whole entry, looked up): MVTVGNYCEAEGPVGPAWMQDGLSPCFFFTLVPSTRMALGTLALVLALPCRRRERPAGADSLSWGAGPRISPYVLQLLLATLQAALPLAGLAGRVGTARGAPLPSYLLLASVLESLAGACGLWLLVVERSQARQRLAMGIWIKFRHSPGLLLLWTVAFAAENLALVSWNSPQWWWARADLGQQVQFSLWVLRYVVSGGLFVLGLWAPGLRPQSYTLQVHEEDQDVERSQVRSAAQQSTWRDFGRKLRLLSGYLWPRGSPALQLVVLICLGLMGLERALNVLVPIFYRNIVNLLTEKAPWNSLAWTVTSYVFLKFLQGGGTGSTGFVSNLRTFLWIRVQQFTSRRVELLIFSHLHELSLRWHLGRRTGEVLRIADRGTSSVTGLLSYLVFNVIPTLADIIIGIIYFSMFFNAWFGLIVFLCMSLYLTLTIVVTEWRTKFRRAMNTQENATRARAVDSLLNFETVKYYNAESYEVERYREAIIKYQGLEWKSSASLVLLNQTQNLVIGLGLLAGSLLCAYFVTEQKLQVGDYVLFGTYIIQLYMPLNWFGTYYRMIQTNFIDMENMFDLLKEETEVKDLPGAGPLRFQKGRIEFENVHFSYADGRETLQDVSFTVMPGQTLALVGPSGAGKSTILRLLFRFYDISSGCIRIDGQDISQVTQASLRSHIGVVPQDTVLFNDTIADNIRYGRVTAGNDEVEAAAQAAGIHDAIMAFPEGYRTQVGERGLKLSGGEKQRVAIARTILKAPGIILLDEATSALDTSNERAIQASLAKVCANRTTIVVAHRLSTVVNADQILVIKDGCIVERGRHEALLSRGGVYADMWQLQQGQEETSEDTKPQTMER

A word on the inhibition: it is the change of the read-out against control, counted positive when it falls. Consider `CC1(C)Cc2ccccc2C(C(Cc2ccccc2)C(N)=O)=N1` (stereo not given), for which the percent of DMSO control GFP in [1] is 100% (inactive). Besides, the GFP response vs DMSO was 99.9% (inactive) in [2] and 89.3% (inactive) in [4]. Moreover, the percent response of DMSO control in [3] was 106% (inactive). In test [5], the GFP response, % of DMSO was 92.7% (inactive). In test [6], this molecule showed a double positive events of 51%. Also, the vesicle binding response in test [6] was 132% (inactive). Moreover, the inhibition in test [7] was 24% (inactive); in [10], -4.92% (inactive); in [14], 9% (inactive). The superoxide response (% of plate) in test [8] is 116% (inactive). Moreover, the aptamer binding inhibition in test [9] was 3% (inactive). In test [11], the response is 6.35% (inactive). Moreover, the binding (% of control) in [12] was 101% (inactive). Besides, the efflux inhibition (fraction of control) in test [13] was 0.44 (active). Also, the differentiation response in test [15] was -5.05% (inactive).

In the case of `O=C(CCN1CCC(c2ccccc2)C1)c1ccc2c(c1)OCCO2` (stereo not given), the percent of DMSO control GFP in test [1] is 102% (inactive). In addition, the GFP response vs DMSO in test [2] is 134% (inactive); in test [4], 104% (inactive). Also, the percent response of DMSO control in test [3] was 103% (inactive). Also, the GFP response, % of DMSO in test [5] is 102% (inactive). Further, the double positive events in test [6] turned out to be 47.2%. Also, in test [6], the vesicle binding response is 140% (inactive). The figures for the inhibition in [7], in test [10] and in test [14] were 13.8% (inactive), -9.51% (inactive) and 6% (inactive), respectively. In [8], the superoxide response (% of plate) is 94% (inactive). Moreover, the aptamer binding inhibition in [9] was 5% (inactive). In addition, the response in test [11] is 2.78% (inactive). Besides, the binding (% of control) in [12] is 103% (inactive). Besides, in test [13], the efflux inhibition (fraction of control) is -0.31 (inactive). In addition, the differentiation response in test [15] is -5.05% (inactive).

Take `O=[N+]([O-])c1ccc2cn[nH]c2c1`: the percent of DMSO control GFP in test [1] was 102% (inactive). The values for the GFP response vs DMSO in test [2] and in test [4] were 106% (inactive) and 93.3% (inactive), respectively. Also, the percent response of DMSO control in test [3] was 102% (inactive). In addition, in test [5], the GFP response, % of DMSO was 97.3% (inactive). The molecule also registered a double positive events in [6] of 60.3%. For the same molecule, the vesicle binding response in [6] was 265% (inactive). Also, the inhibition is 12.8% (inactive) in test [7], -5.23% (inactive) in test [10] and 10% (inactive) in [14]. Besides, the superoxide response (% of plate) in [8] is 97.5% (inactive). Besides, the aptamer binding inhibition in [9] is 1% (inactive). Also, the response in [11] is -6.52% (inactive). For the same molecule, the binding (% of control) in [12] is 98.2% (inactive). Also, the efflux inhibition (fraction of control) in test [13] is -0.05 (inactive). Also, in test [15], the differentiation response was -8.27% (inactive).

Regarding `Cn1c(=O)oc2cc(S(=O)(=O)N3CCc4ccccc4C3)ccc21`, the percent of DMSO control GFP in test [1] is 101% (inactive). Moreover, the GFP response vs DMSO in [2] was 98.9% (inactive); in test [4], 89.3% (inactive). In addition, in test [3], the percent response of DMSO control was 102% (inactive). The GFP response, % of DMSO in [5] is 97.8% (inactive). The molecule further displayed a double positive events in test [6] of 58.4%. The vesicle binding response in test [6] is 165% (inactive). Also, the inhibition was 15.6% (inactive) in [7], 7.43% (inactive) in test [10] and 10% (inactive) in [14]. In test [8], the superoxide response (% of plate) was 95.2% (inactive). Moreover, in [9], the aptamer binding inhibition was 2% (inactive). For the same molecule, the response in test [11] was 2.89% (inactive). For the same molecule, in [12], the binding (% of control) was 98.3% (inactive). Besides, in test [13], the efflux inhibition (fraction of control) is -0.05 (inactive). Also, the differentiation response in [15] was 9.49% (inactive).

Regarding `CC(C)Cc1ccc(C(C)C(=O)Nc2ccc(O)cc2)cc1` (stereo not given), the percent of DMSO control GFP in [1] is 103% (inactive). The GFP response vs DMSO is 105% (inactive) in [2] and 106% (inactive) in test [4]. For the same molecule, the percent response of DMSO control in test [3] was 107% (inactive). In [5], the GFP response, % of DMSO is 99.7% (inactive). For the same molecule, the double positive events in [6] amounted to 58.6%. The vesicle binding response in [6] is 178% (inactive). Moreover, the inhibition in test [7] is 13.8% (inactive); in [10], 33.6% (inactive); in test [14] it was 1% (inactive). Moreover, the superoxide response (% of plate) in test [8] was 110% (inactive). Also, the aptamer binding inhibition in test [9] is 2% (inactive). In [11], the response was -13.1% (inactive). Also, the binding (% of control) in [12] is 105% (inactive). Besides, in test [13], the efflux inhibition (fraction of control) is 0.14 (inactive). In addition, in test [15], the differentiation response was 0% (inactive).
